This is an account of results in PubChem BioAssay (NCI).

The panel holds about 83,000 compounds, 20% with a hit somewhere; the sample as a whole holds those more often.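 The test compound was applied at a single concentration to cells in 96-well plates for 48 hours, and percent growth was recorded.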 Unmarked numbers belong to inactive results. Active and inactive are the calls of the source. The calls were made as follows: active = growth percent below 10; inactive = the rest.

Test systems include RPMI-8226 leukemia; OVCAR-8 ovarian; OVCAR-5 ovarian; OVCAR-4 ovarian; SK-OV-3 ovarian; IGROV1 ovarian; OVCAR-3 ovarian; HS 578T breast; NCI/ADR-RES ovarian; BT-549 breast; MDA-MB-435 melanoma; SW-620 colon; MCF7 breast; HCT-116 colon; HCC-2998 colon; KM12 colon; T-47D breast.
What all share (assay): NCI-60 one-dose screen, 48 h (100 = growth as untreated, 0 = no growth, -100 = all killed)
Holding throughout (conditions): 10 µM unless noted

With `CCOC(=O)C1C(=O)OC2CCCCC21` (configuration not stated), the growth is 99.9% in the assay with RPMI-8226 leukemia; 99.5% with OVCAR-8 ovarian; 117% in the assay with OVCAR-5 ovarian; 102% in the assay on OVCAR-4 ovarian; 109% with SK-OV-3 ovarian; 103% in the assay with IGROV1 ovarian. The growth in the assay on OVCAR-3 ovarian is 126%; in the assay on HS 578T breast it was 105%; in the assay on NCI/ADR-RES ovarian, 116%; with BT-549 breast it was 97.5%; with MDA-MB-435 melanoma it was 114%; in the assay on SW-620 colon it was 110%. The growth in the assay on MCF7 breast is 95.4%; with HCT-116 colon, 101%; in the assay with HCC-2998 colon, 106%; in the assay on KM12 colon, 109%.

With `COc1cccc(C2C(C#N)=C(N)Oc3cc(OC)ccc32)c1` (configuration not stated), the growth in the assay with RPMI-8226 leukemia is 9.12% (active); with OVCAR-8 ovarian, 3.88% (active); with OVCAR-5 ovarian it was 34.4%; in the assay with OVCAR-4 ovarian it was 59.3%; with SK-OV-3 ovarian, 3.13% (active); with IGROV1 ovarian, 10.9%. For the same molecule, the growth was -28.9% (active) in the assay with OVCAR-3 ovarian; 3.99% (active) in the assay on NCI/ADR-RES ovarian; 55.8% in the assay with T-47D breast; 15.8% in the assay on BT-549 breast; -47.7% (active) in the assay on MDA-MB-435 melanoma; 26% in the assay with SW-620 colon. Besides, the growth is 17.1% in the assay on MCF7 breast, 7.04% (active) with HCT-116 colon, 0.0782% (active) in the assay on HCC-2998 colon and 4.36% (active) in the assay on KM12 colon.

Regarding `COc1ccc2c(c1)nc(N)c1c3ccccc3cn21`, the growth in the assay with RPMI-8226 leukemia was 80.3%; with OVCAR-8 ovarian it was 87.8%; with OVCAR-5 ovarian it was 113%; with OVCAR-4 ovarian, 95.6%; with SK-OV-3 ovarian, 85.6%; with IGROV1 ovarian, 73.1%. In addition, the growth in the assay on OVCAR-3 ovarian is 79.3%; with NCI/ADR-RES ovarian it was 69.1%; with T-47D breast, 70.7%; in the assay on BT-549 breast, 88.4%; with MDA-MB-435 melanoma, 2.56% (active); in the assay with SW-620 colon, 56.8%. The growth is 44.8% in the assay on MCF7 breast, 59.1% in the assay with HCT-116 colon, 103% in the assay with HCC-2998 colon and 63% in the assay with KM12 colon.

On to `O=C(Nc1nc2ccccc2s1)c1cc(-c2ccc(F)cc2)n2nc(-c3ccccc3)cc2n1`, for which the growth is 50.9% with RPMI-8226 leukemia; 56.1% with OVCAR-8 ovarian; 64.7% in the assay on OVCAR-5 ovarian; -24.7% (active) in the assay with OVCAR-4 ovarian; 35% in the assay on SK-OV-3 ovarian; 78% in the assay with IGROV1 ovarian. The growth in the assay on OVCAR-3 ovarian was 20.3%; in the assay with NCI/ADR-RES ovarian it was 61.8%; with T-47D breast, 45.4%; in the assay on BT-549 breast, 79%; in the assay on MDA-MB-435 melanoma, 86.5%; in the assay on SW-620 colon, 67.8%. The growth was 69.3% with MCF7 breast, 45.8% with HCT-116 colon, 97.5% with HCC-2998 colon and 68.7% with KM12 colon.

For `C[n+]1c2ccccc2c(NC2CCNCC2)c2[nH]c3ccccc3c21`, the growth in the assay on RPMI-8226 leukemia was -40.8% (active); with OVCAR-8 ovarian, 15.2%; with OVCAR-5 ovarian, 36.3%; in the assay with OVCAR-4 ovarian, 4.1% (active); with SK-OV-3 ovarian, -0.545% (active); with IGROV1 ovarian it was -20.9% (active). The growth is -1.97% (active) in the assay on OVCAR-3 ovarian; -38% (active) in the assay on HS 578T breast; 96.5% with NCI/ADR-RES ovarian; -9.19% (active) in the assay on T-47D breast; 30.9% in the assay on MDA-MB-435 melanoma; 16.1% with SW-620 colon. For the same molecule, the growth in the assay on HCT-116 colon was 4.09% (active); in the assay on HCC-2998 colon it was -7.7% (active); with KM12 colon it was -11.4% (active).

Regarding `Cn1cc(-c2csc(-c3cn(C)c4ncccc34)n2)c2cc(Br)cnc21`, the growth was 79.3% with RPMI-8226 leukemia; 94.3% with OVCAR-8 ovarian; 88.1% with OVCAR-5 ovarian; 92.1% with OVCAR-4 ovarian; 105% with SK-OV-3 ovarian; 110% with IGROV1 ovarian. The growth in the assay on OVCAR-3 ovarian was 119%; in the assay with NCI/ADR-RES ovarian it was 79.2%; with T-47D breast, 77%; with BT-549 breast it was 95.2%; with MDA-MB-435 melanoma it was 55.2%; in the assay with SW-620 colon it was 89.4%. The growth in the assay with MCF7 breast is 70.2%; in the assay on HCT-116 colon, 90.6%; with HCC-2998 colon, 98%; in the assay on KM12 colon it was 83.1%.

Turning to `Cn1cc(-c2csc(-c3cn(C)c4ncccc34)n2)c2cc(F)cnc21`, the growth was 70.1% in the assay with RPMI-8226 leukemia; 80.8% in the assay on OVCAR-8 ovarian; 91.3% in the assay on OVCAR-5 ovarian; 93.5% with OVCAR-4 ovarian; 107% in the assay with SK-OV-3 ovarian; 84% with IGROV1 ovarian. Besides, the growth in the assay with OVCAR-3 ovarian was 108%; in the assay on NCI/ADR-RES ovarian, 46.9%; in the assay on T-47D breast, 52.2%; in the assay on BT-549 breast, 85.7%; in the assay on MDA-MB-435 melanoma it was 8.5% (active); with SW-620 colon it was 61.7%. The growth is 58% in the assay with MCF7 breast, 72.5% in the assay on HCT-116 colon, 77.3% in the assay with HCC-2998 colon and 60.7% in the assay with KM12 colon.

`COc1ccc(Nc2nccc(N3CCN(c4c5ccc(Cl)cc5nc5ccc(OC)cc45)CC3)n2)cc1`: the growth in the assay on RPMI-8226 leukemia was 29.5%; with OVCAR-8 ovarian, 73.2%; with OVCAR-5 ovarian, 97.1%; in the assay with OVCAR-4 ovarian, 46.6%; with SK-OV-3 ovarian it was 107%; in the assay on IGROV1 ovarian it was 75.7%. Also, the growth with OVCAR-3 ovarian was 67.5%; in the assay on NCI/ADR-RES ovarian, 75.9%; with T-47D breast it was 48.7%; with BT-549 breast it was 90.5%; in the assay on MDA-MB-435 melanoma, 55.8%; in the assay on SW-620 colon, 60.1%. Moreover, the growth in the assay with MCF7 breast was 37.6%; with HCT-116 colon it was 24%; in the assay on HCC-2998 colon it was 93.9%; in the assay with KM12 colon it was 73.9%.

Turning to `COc1ccc2c(c1)nc(N)c1c3cc(OC)c(OC)cc3cn21`, the growth in the assay on RPMI-8226 leukemia is 42.8%; with OVCAR-8 ovarian it was 40.9%; in the assay on OVCAR-5 ovarian, 62.5%; in the assay with OVCAR-4 ovarian, 69.8%; with SK-OV-3 ovarian it was 43.9%; with IGROV1 ovarian it was 65.4%. For the same molecule, the growth with OVCAR-3 ovarian was 37.6%; in the assay on NCI/ADR-RES ovarian, 33.9%; in the assay on T-47D breast, 64%; in the assay with BT-549 breast, 79.8%; in the assay on MDA-MB-435 melanoma, -26.7% (active); with SW-620 colon it was 34.5%. Besides, the growth in the assay on MCF7 breast was 17.5%; in the assay on HCT-116 colon, 27.7%; in the assay on HCC-2998 colon it was 54.5%; in the assay on KM12 colon, 26.9%.

In the case of `CCCCC1Nc2nc(SC)n(C)c(=O)c2CN(Cc2ccccc2)C1=O` (configuration not stated), the growth in the assay with RPMI-8226 leukemia is 67.5%; with OVCAR-8 ovarian, 99.9%; in the assay on OVCAR-5 ovarian, 100%; with OVCAR-4 ovarian it was 103%; in the assay with SK-OV-3 ovarian it was 93.8%; with IGROV1 ovarian, 106%. Further, the growth was 113% in the assay on OVCAR-3 ovarian; 165% in the assay with HS 578T breast; 89.7% in the assay on NCI/ADR-RES ovarian; 93.2% with T-47D breast; 99.4% with MDA-MB-435 melanoma; 107% in the assay with SW-620 colon. For the same molecule, the growth was 97.3% in the assay on HCT-116 colon and 94.3% in the assay on HCC-2998 colon.
